From PubChem BioAssay AID1347406
Active and inactive are the calls of the source.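 Rule for the calls: active = IC50, the dose giving half inhibition, at or below 10 µM; inconclusive = IC50 above 10 µM up to 20 µM; inactive = IC50 over 20 µM.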

biological target: Ubiquitin-like modifier-activating enzyme 1 (Homo sapiens) (UniProt P22314); test: inhibition of ubiquitin E1 thioester formation – biochemical, gel-based, fluorescent Ub (AID 1347406); conditions: fluorescent Ub gel imaging
Sequence (P22314 whole entry, looked up): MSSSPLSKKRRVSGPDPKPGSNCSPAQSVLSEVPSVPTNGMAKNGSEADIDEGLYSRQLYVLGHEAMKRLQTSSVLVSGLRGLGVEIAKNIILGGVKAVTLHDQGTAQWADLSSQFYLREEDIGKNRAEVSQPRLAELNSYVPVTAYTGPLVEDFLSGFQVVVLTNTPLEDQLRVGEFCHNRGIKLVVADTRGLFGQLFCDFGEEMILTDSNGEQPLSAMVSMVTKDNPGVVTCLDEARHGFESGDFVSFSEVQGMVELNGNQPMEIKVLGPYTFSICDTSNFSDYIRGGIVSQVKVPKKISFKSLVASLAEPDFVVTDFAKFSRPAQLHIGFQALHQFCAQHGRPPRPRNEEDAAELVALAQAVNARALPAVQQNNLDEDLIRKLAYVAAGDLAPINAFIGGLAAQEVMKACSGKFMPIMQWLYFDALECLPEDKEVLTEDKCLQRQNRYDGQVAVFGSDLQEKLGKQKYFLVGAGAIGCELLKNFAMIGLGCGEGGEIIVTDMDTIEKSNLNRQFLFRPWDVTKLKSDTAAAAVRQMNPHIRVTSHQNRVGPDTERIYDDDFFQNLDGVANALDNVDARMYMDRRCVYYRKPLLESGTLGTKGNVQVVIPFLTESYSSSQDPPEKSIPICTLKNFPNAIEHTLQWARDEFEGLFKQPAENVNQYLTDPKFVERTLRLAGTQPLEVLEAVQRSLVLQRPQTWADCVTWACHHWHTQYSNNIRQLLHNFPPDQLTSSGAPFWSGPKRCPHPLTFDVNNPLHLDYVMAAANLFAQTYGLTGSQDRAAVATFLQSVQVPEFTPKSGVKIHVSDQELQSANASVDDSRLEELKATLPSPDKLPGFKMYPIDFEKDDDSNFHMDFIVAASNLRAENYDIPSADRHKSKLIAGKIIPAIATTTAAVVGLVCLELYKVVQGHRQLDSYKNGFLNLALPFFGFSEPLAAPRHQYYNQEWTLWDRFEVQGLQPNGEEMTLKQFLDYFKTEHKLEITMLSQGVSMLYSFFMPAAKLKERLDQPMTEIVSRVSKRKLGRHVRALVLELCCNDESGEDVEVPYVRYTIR

outcome, inactive:
NCCCSc1nc2c(c(=O)n1Cc1ccccc1)C1(CCCCC1)Cc1ccccc1-2 inactive; >50 µM
CCNc1ccc(Br)cc(C(=O)/C=C/c2c(Cl)cccc2Cl)c1=O inactive; >50 µM
CNc1ccccc(C(=O)C=Cc2ccc3c(c2)OCO3)c1=O inactive; >50 µM
CCOC(=O)c1c(NC(=O)CCC(=O)O)sc(C)c1-c1ccc(CC(C)C)cc1 inactive; >50 µM
CN(CCC(=O)C=Cc1ccc(Cl)c(Cl)c1)CCc1ccc2c(c1)OCO2 inactive; >50 µM
CCCCCCCCCOc1ccc(C#CC(=O)O)cc1
CCOc1ccc2nc3cc(NC(=O)c4ccco4)ccc3c(N)c2c1 inactive; >50 µM
